According to PubChem BioAssay (NCATS):
Values joined by “and” are separate entries in the source; they are usually repeats but may differ in a detail not shown here. Identical values can stand only once. Inconclusive results are not listed. Values without a mark were called inactive. Active and inactive are the calls of the source. Unless noted, the call rests on the fitted dose curve; in most records, active means well fitted curve in the direction sought with a large enough effect; inconclusive means small, poorly fitted or top-dose-only effect, or another doubt; inactive means no such curve, though single readings can be large; an effect the other way counts as inactive or inconclusive.

Key:
[1] = target: Cellular tumor antigen p53 (Homo sapiens) (UniProt P04637); assay: Primary qHTS for small molecule compounds that upregulate eGFP-tagged delta133p53alpha (in N-terminal) cells. (AID 2060322); conditions: NCI-H358 eGFP-delta133p53alpha fluorescence, 24 h; activation: stronger effect = higher value; further: nearly all actives have a fitted effect of over 75% in size; further: potency means the concentration at half of the fitted maximal effect;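 on activation: series mostly up to about 56 µM; 0% = DMSO vehicle and 100% = reference activator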
Method in brief: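 NCI-H358 cells pre-induced 24 h with 10 ng/ml doxycycline to express N-terminal eGFP-delta133p53alpha, then dosed 24 h at 37C without doxycycline; fixed, Hoechst-stained, GFP intensity by laser scanning cytometry, normalized to DMSO (0%) and 57.5 uM 5-azacytidine (100%).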

[2] = BET inhibitor-based combinations targeting novel dependencies in MECOM-rearranged (r) AML: AML-194 cell line (AID 2202237; further: nearly all actives have a fitted effect of over 40% in size; further: potency means the concentration at half of the fitted maximal effect)
Method in brief: (§1)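 Readout: CellTiter-Glo luminescence. Exposure: 48 h, 11 concentrations, 500 cells/well. Metric: AUC and within-line Z-AUC after DMSO/empty-well normalization.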

[3] = target: Cellular tumor antigen p53 (Homo sapiens) (UniProt P04637); assay: Primary qHTS for small molecule compounds that upregulate eGFP-tagged delta133p53alpha (in C-terminal) cells. (AID 2060324); further: potency means the concentration at half of the fitted maximal effect
Method in brief: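 NCI-H358 cells pre-induced 24 h with 100 ng/ml doxycycline to express delta133p53alpha-eGFP, then dosed in doxycycline-free medium for 24 h at 37C. Fixed, Hoechst-stained; GFP intensity by laser scanning cytometry, normalized to DMSO wells.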

[4] = target: Aldehyde dehydrogenase, mitochondrial (Homo sapiens) (UniProt P05091); assay: qHTS for Inhibitors of the Aldehyde Dehydrogenase Family (ALDH2) Validation screens (AID 2061302; active means well fitted inhibition curve with a large enough effect; title and protocol of this record describe different tests; further: potency means the concentration at half of the fitted maximal effect)
[5] = BET inhibitor-based combinations targeting novel dependencies in MECOM-rearranged (r) AML: UCSD-AML1 cell line (AID 2202235); further: nearly all actives have a fitted effect of over 40% in size; further: potency means the concentration at half of the fitted maximal effect
Method in brief: (§2)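 Seeding density was 500 cells/well, and drug exposure lasted 48 hr under standard culture conditions. Read-out used CellTiter-Glo reagent with a 15 min room-temperature incubation before luminescence measurement; AUC and Z-AUC summarize the normalized responses.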

[6] = BET inhibitor-based combinations targeting novel dependencies in MECOM-rearranged (r) AML: AML-191 cell line (AID 2202236; further: nearly all actives have a fitted effect of over 35% in size; further: potency means the concentration at half of the fitted maximal effect)
Method in brief: as §1

[7] = BET inhibitor-based combinations targeting novel dependencies in MECOM-rearranged (r) AML: MV-4-11 cell line (AID 2202233); further: nearly all actives have a fitted effect of over 45% in size; further: potency means the concentration at half of the fitted maximal effect
Method in brief: as §2

[8] = BET inhibitor-based combinations targeting novel dependencies in MECOM-rearranged (r) AML: HNT-34 cell line (AID 2202234); further: nearly all actives have a fitted effect of over 35% in size; further: potency means the concentration at half of the fitted maximal effect
Method in brief: as §2

[9] = target: Aldehyde dehydrogenase 1A1 (Homo sapiens) (UniProt P00352); assay: qHTS for Inhibitors of the Aldehyde Dehydrogenase Family (ALDH1A1) Confirmatory screens (AID 2061316); further: nearly all actives have a fitted effect of over 65% in size; further: potency means the concentration at half of the fitted maximal effect
[10] = target: Aldehyde dehydrogenase, mitochondrial (Homo sapiens) (UniProt P05091); assay: qHTS for Inhibitors of the Aldehyde Dehydrogenase Family (ALDH2) Primary screen (AID 2061308); further: nearly all actives have a fitted effect of over 55% in size; further: potency means the concentration at half of the fitted maximal effect
[11] = target: Retinaldehyde dehydrogenase 3 (Homo sapiens) (UniProt P47895); assay: qHTS for Inhibitors of the Aldehyde Dehydrogenase Family (ALDH1A3) Primary screen (AID 2061315);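 further: plate controls were DMSO vehicle for no effect and reference inhibitor for full effect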
[12] = target: Retinaldehyde dehydrogenase 3 (Homo sapiens) (UniProt P47895); assay: qHTS for Inhibitors of the Aldehyde Dehydrogenase Family (ALDH1A3) Confirmatory screens (AID 2061311); further: potency means the concentration at half of the fitted maximal effect; nearly all actives have a fitted effect of over 60% in size
[13] = target: Retinal dehydrogenase 2 (Homo sapiens) (UniProt O94788); assay: qHTS for Inhibitors of the Aldehyde Dehydrogenase Family (ALDH1A2) Confirmation screens (AID 2061314); further: potency means the concentration at half of the fitted maximal effect; nearly all actives have a fitted effect of over 65% in size
[14] = target: Aldehyde dehydrogenase, mitochondrial (Homo sapiens) (UniProt P05091); assay: qHTS for Inhibitors of the Aldehyde Dehydrogenase Family (ALDH2) Confirmatory screens (AID 2061303; active means well fitted inhibition curve with a large enough effect; title and protocol of this record describe different tests; further: potency means the concentration at half of the fitted maximal effect; nearly all actives have a fitted effect of over 45% in size)
[15] = qHTS for Inhibitors of the Aldehyde Dehydrogenase Family (ALDH1A2, ALDH1A3, ALDH2, ALDH3A1) (AID 2061307); further: test system not described further here; potency means the concentration at half of the fitted maximal effect; nearly all actives have a fitted effect of over 50% in size

Cellular tumor antigen p53 (Homo sapiens), sequence (P04637 whole entry, looked up): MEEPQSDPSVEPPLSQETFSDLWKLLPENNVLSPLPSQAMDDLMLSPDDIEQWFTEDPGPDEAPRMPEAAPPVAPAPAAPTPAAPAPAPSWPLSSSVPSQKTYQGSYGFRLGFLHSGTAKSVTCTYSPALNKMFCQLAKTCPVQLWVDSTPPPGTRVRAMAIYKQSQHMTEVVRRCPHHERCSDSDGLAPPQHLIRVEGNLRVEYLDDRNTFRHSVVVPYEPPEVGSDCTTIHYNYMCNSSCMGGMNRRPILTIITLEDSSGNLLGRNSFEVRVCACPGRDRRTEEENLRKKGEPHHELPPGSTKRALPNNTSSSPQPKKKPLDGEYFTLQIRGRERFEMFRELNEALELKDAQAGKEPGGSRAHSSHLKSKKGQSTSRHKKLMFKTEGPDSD

With `CCCCCCCc1ccc(CCc2cccc(O)c2C(=O)O)cc1` the activation [1] was -21.9% and 7.82% and the Potency [2] was “inactive”.
In the case of `S=C(S)N1CCCC1`, the Potency [3] is reported as 15.1 µM (active) and the Potency [4] is reported as 3.16 µM (active).
For `Cc1ccc(NC(=O)c2cccc(N(C)C)c2)cc1NC(=O)c1ccc(O)cc1`, the activation [1] was -4.71%, the Potency [5] was “inactive” and the Potency [6] was “inactive”. The Potency [2] was “inactive”.
With `O=C1CSC(=O)N1C(CCc1ccncc1)COc1ccc(-c2cccc([N+](=O)[O-])c2)cc1` (stereo not given) the activation [1] was -7.57%, the Potency [7] was 16.6 µM (active) and the Potency [5] was “inactive”.
With `O=C(O)c1c(Cl)c(Cl)c(Cl)c(Cl)c1-c1c2cc(I)c(=O)c(I)c-2oc2c(I)c(O)c(I)cc12` the activation [1] was -18.2%, the Potency [7] was “inactive” and the Potency [5] was 5.9 µM (active).
For `COc1cc2ncnc(Nc3cc(Br)c(O)c(Br)c3)c2cc1OC`, the activation [1] was 26.5%, the Potency [7] was 7.42 µM (active) and the Potency [5] was 26.3 µM (active).
In the case of `O=C(/C=C/c1ccc(O)c(O)c1)OCCc1ccccc1`, the Potency [3] is reported as “inactive”.
With `CC[C@@H]([C@H](C)O)n1ncn(-c2ccc(N3CCN(c4ccc(OCC5CO[C@@](Cn6cncn6)(c6ccc(F)cc6F)C5)cc4)CC3)cc2)c1=O` (stereo not given in full) the activation [1] was 7.66%, the Potency [5] was “inactive” and the Potency [2] was 4.17 µM (active).
For `Cn1cncc1[C@@](N)(c1ccc(Cl)cc1)c1ccc2c(c1)c(-c1cccc(Cl)c1)cc(=O)n2C`, the activation [1] was 15.2% and the Potency [8] was 0.0021 µM (active).
With `COC(=O)C1C2CC3c4[nH]c5cc(OC)ccc5c4CCN3CC2CC(OC(=O)c2cc(OC)c(OC)c(OC)c2)C1OC` (stereo not given) the activation [1] was 4.12%, the Potency [7] was 20.9 µM (active) and the Potency [5] was “inactive”.
With `O=C(/C=C/N1C[C@H]2C[C@@H]1CN2c1ccccn1)c1ccccc1O` the activation [1] was 21.2%, the Potency [5] was “inactive” and the Potency [6] was “inactive”.
With `CN[C@@H](C)C(=O)N[C@H]1CCCC[C@H]2CC[C@@H](C(=O)N[C@@H](c3ccccc3)c3cn(CCCCc4ccc(CCCCn5cc([C@@H](NC(=O)[C@@H]6CC[C@@H]7CCCC[C@H](NC(=O)[C@H](C)NC)C(=O)N76)c6ccccc6)nn5)cc4)nn3)N2C1=O` the activation [1] was 16.4%, the Potency [8] was “inactive” and the Potency [5] was 0.0037 µM (active).
In the case of `Cn1cc(C(F)(F)F)nc1-c1ccc(OCC(O)CNCCOc2ccc(O)c(C(N)=O)c2)cc1` (stereo not given), the Potency [3] is reported as “inactive”.
For `Cc1cc2c(F)c(Oc3ncnn4cc(OC[C@@H](C)O)c(C)c34)ccc2[nH]1`, the activation [1] was -34.1% and the Potency [5] was “inactive”.
In the case of `C[C@@H]1C(=O)O[C@H]2CC34[C@H]5C[C@@H](C(C)(C)C)C36[C@H](OC(=O)[C@@H]6O)O[C@@]4(C(=O)O5)[C@]21O` (stereo not given in full), the activation [1] is reported as 14%, the Potency [7] is reported as “inactive” and the Potency [5] is reported as “inactive”.
With `Nc1nc(N)c2nc(-c3cccc(O)c3)c(-c3cccc(O)c3)nc2n1` the Potency [1] was 24.3 µM (active), the Potency [8] was “inactive” and the Potency [5] was “inactive”. The Potency [6] was 18.6 µM (active) and the Potency [2] was “inactive”.
For `CC[C@H](C)n1cc(C)c2c(C(=O)NCc3c(C)cc(C)[nH]c3=O)cc(-c3ccc(N4CCNCC4)nc3)cc21`, the activation [1] was -13%, the Potency [7] was 18.6 µM (active) and the Potency [2] was “inactive”.
In the case of `Clc1ccc(COC(Cn2ccnc2)c2ccc(Cl)cc2Cl)c(Cl)c1` (stereo not given), the activation [1] is reported as -18.8%, the Potency [8] is reported as 16.6 µM (active) and the Potency [5] is reported as “inactive”. The Potency [2] was 26.3 µM (active).
In the case of `C[N+]1(CCCCC[N+]2(C)CCCC2)CCCC1`, the Potency [3] is reported as “inactive” and the Potency [4] is reported as “inactive”.
For `CCCCc1oc2ccccc2c1C(=O)c1cc(I)c(OCCN(CC)CC)c(I)c1`, the activation [1] was -16.4% and -32.6%, the Potency [5] was 23.5 µM (active) and the Potency [6] was 20.9 µM (active).
For `CCc1ccc(CCOc2ccc(CC3SC(=O)NC3=O)cc2)nc1` (stereo not given), the activation [1] was 7.53% and -1.15% and the Potency [2] was 5.25 µM (active).
For `O=C(O)CCNC(=O)c1ccc(N=Nc2ccc(O)c(C(=O)O)c2)cc1`, the activation [1] was -19.8% and -1.86%, the Potency [8] was “inactive” and the Potency [5] was “inactive”. For the same compound, the Potency [6] was “inactive” and the Potency [2] was “inactive”.
In the case of `CCc1c(O)cc(O)c(C(=O)c2ccc(OCCN3CCOCC3)c(OC)c2)c1CC(=O)N(CCOC)CCOC`, the activation [1] is reported as 38.5%, the Potency [8] is reported as 0.662 µM (active) and the Potency [5] is reported as 0.263 µM (active).
In the case of `O=c1[nH]c(=O)c2nc3ccccc3nc2[nH]1`, the Potency [3] is reported as “inactive” and the Potency [4] is reported as “inactive”.
With `Cc1cccc(CN2CCN(C(c3ccccc3)c3ccc(Cl)cc3)CC2)c1` (stereo not given) the activation [1] was 5.02% and 0.39%, the Potency [7] was 20.9 µM (active) and the Potency [6] was “inactive”. The Potency [2] was “inactive”.
In the case of `C#Cc1cccc(Nc2ncnc3cc(OCCOC)c(OCCO)cc23)c1`, the activation [1] is reported as 34%, the Potency [7] is reported as 2.63 µM (active) and the Potency [5] is reported as 13.2 µM (active). The Potency [6] was 16.6 µM (active).
For `Cc1nc2ccc(C(=O)N3CCC4(CC3)CC(=O)c3c(cnn3C(C)C)C4)cc2[nH]1`, the activation [1] was 23%, the Potency [5] was “inactive” and the Potency [2] was “inactive”.
In the case of `S=P(N1CC1)(N1CC1)N1CC1`, the activation [1] is reported as 31.6%, the Potency [7] is reported as 20.9 µM (active) and the Potency [5] is reported as “inactive”. For the same compound, the Potency [6] was 26.3 µM (active).
For `CCCC1OC2C[C@@H]3[C@H]4CCC5=CC(=O)C=C[C@]5(C)[C@H]4C(O)C[C@]3(C)[C@]2(C(=O)CO)O1` (stereo not given in full), the activation [1] was 16.2%, the Potency [7] was 20.9 µM (active) and the Potency [5] was “inactive”. For the same compound, the Potency [6] was 0.0295 µM (active).
With `CC(C)N(CCC(=O)c1ccc2ccccc2c1)Cc1ccccc1` the Potency [9] was 0.0449 µM (active).
In the case of `N[C@H](C(=O)O)[C@H](O)C(=O)O`, the Potency [9] is reported as “inactive”.
In the case of `C/C=C/CC(C)C(O)C1C(=O)NC(CC)C(=O)N(C)CC(=O)N(C)C(CC(C)C)C(=O)NC(C(C)C)C(=O)N(C)C(CC(C)C)C(=O)NC(C)C(=O)NC(C)C(=O)N(C)C(CC(C)C)C(=O)N(C)C(CC(C)C)C(=O)N(C)C(C(C)C)C(=O)N1C` (stereo not given), the Potency [10] is reported as “inactive” and the Potency [11] is reported as “inactive”.
In the case of `O=C(N[C@@H](Cc1ccccc1)C(=O)CCl)OCc1ccccc1`, the Potency [12] is reported as 11.2 µM (active), the Potency [13] is reported as 0.798 µM (active) and the Potency [9] is reported as 0.318 µM (active).
With `CC(C)(C)OC(=O)N1CCN(c2ncc(NCc3ccc(-c4ccc(C#N)cc4)o3)cn2)CC1` the Potency [4] was 0.224 µM (active), the Potency [14] was 0.1 µM (active) and the Potency [15] was 0.283 µM (active). For the same compound, the Potency [10] was 0.1 µM (active), the Potency [12] was 25.1 µM (active) and the Potency [13] was 12.6 µM (active). For the same compound, the Potency [11] was “inactive”.
